Measured values published in PubChem BioAssay (NCI).
This is part of a sample that, as a whole, favours compounds with a hit. Of some 79,000 tested, about 15% had one in any assay. A number with no mark means an inactive call. Active and inactive are the calls of the source. No stated cut-off is given here; in the data, active means growth inhibition above about 70%; inactive means the rest.

Tests used:
[1] = NCI Yeast Anticancer Drug Screen. Data for the mlh1 strain (AID 171);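 further: 0% = growth of vehicle-treated control cultures of the same strain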; conditions: S. cerevisiae mlh1 strain growth inhibition, stronger effect = higher value
Method in brief: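 A yeast strain with a defined genetic lesion serves as the test organism. Cultures receive compound or vehicle, and growth is measured.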

[2] = NCI Yeast Anticancer Drug Screen. Data for the mlh1 rad18 strain (AID 175); conditions: S. cerevisiae mlh1 rad18 strain growth inhibition, stronger effect = higher value
Method in brief: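 Steps: expose repair-defective yeast to compound; measure growth; express inhibition against vehicle-treated controls.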

[3] = NCI Yeast Anticancer Drug Screen. Data for the rad18 strain (AID 177); conditions: S. cerevisiae rad18 mutant growth inhibition, stronger effect = higher value
Method in brief: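 Measured value is growth inhibition of a yeast strain bearing a DNA repair alteration, referenced to vehicle-treated cells.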

[4] = NCI Yeast Anticancer Drug Screen. Data for the rad52 strain (AID 147);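 further: 0% = growth of vehicle-treated control cultures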; conditions: S. cerevisiae rad52 mutant growth inhibition, stronger effect = higher value
Method in brief: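 Here a repair-compromised yeast strain receives each compound; its growth is then quantified and normalised to vehicle-only controls.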

[5] = NCI Yeast Anticancer Drug Screen. Data for the wt1 strain (AID 149);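 further: 0% = growth of vehicle-treated wt1 cultures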; conditions: S. cerevisiae wt1 strain (SPY 50644) growth inhibition, stronger effect = higher value
Method in brief: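 Growth inhibition read against vehicle controls after compound exposure of the wt1 yeast strain.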

[6] = NCI Yeast Anticancer Drug Screen. Data for the mgt1 strain (AID 153); conditions: S. cerevisiae mgt1 mutant growth inhibition, stronger effect = higher value
Method in brief: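 Measured: inhibition of mgt1 yeast growth by compound, normalized to vehicle-treated cultures.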

[7] = NCI Yeast Anticancer Drug Screen. Data for the rad50 strain (AID 155);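 further: 0% = growth of vehicle-only cultures of the same strain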; conditions: S. cerevisiae rad50 strain growth inhibition, stronger effect = higher value
Method in brief: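 Readout: growth inhibition relative to vehicle-treated cultures. Compound exposure was carried out in a genetically defined yeast strain deficient in DNA damage repair.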

[8] = NCI Yeast Anticancer Drug Screen. Data for the mec2-1 strain (AID 157); conditions: S. cerevisiae mec2-1 strain, stronger effect = higher value
Method in brief: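 Using mec2-1 yeast: add compound, measure growth, express inhibition versus vehicle-treated cultures.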

[9] = NCI Yeast Anticancer Drug Screen. Data for the rad14 strain (AID 159);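 further: 0% = growth of vehicle-treated control cultures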; conditions: S. cerevisiae rad14 strain growth inhibition, stronger effect = higher value
Method in brief: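 Growth inhibition vs vehicle controls; genetically altered yeast strain (DNA damage repair defect) treated with test compounds.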

[10] = NCI Yeast Anticancer Drug Screen. Data for the sgs1 mgt1 strain (AID 161);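 further: 0% = growth of cultures given vehicle only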; conditions: S. cerevisiae sgs1 mgt1 strain, stronger effect = higher value
Method in brief: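 Percent growth inhibition was derived by comparing compound-exposed mutant yeast with vehicle-exposed cultures. The strain carries alterations in DNA damage repair.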

[11] = NCI Yeast Anticancer Drug Screen. Data for the CLN2oe strain (AID 163);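 further: 0% = growth of vehicle-only control cultures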; conditions: S. cerevisiae CLN2oe strain, stronger effect = higher value
Method in brief: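 Whole-cell yeast growth assay. A strain engineered for altered cell-cycle control received compound, and inhibition relative to vehicle-treated cultures was recorded.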

[12] = NCI Yeast Anticancer Drug Screen. Data for the cln2 rad14 strain (AID 165);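 further: 0% = growth equal to vehicle treated cultures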; conditions: S. cerevisiae cln2 rad14 strain, stronger effect = higher value
Method in brief: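 Yeast strain cln2 rad14, bearing defects in cell cycle control and DNA repair, serves as the test system; values reflect growth inhibition compared with vehicle.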

[13] = NCI Yeast Anticancer Drug Screen. Data for the bub3 strain (AID 167); conditions: S. cerevisiae bub3 mutant strain, stronger effect = higher value
Method in brief: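 Readout: yeast growth inhibition, expressed relative to vehicle-only wells. The test organism is a mutant strain from a panel with lesions in DNA repair or checkpoint genes.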

[14] = NCI Yeast Anticancer Drug Screen. Data for the wt2 strain (AID 169);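 further: 0% = growth of vehicle-treated yeast cultures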; conditions: S. cerevisiae wt2 strain growth inhibition, stronger effect = higher value
Method in brief: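 Treated yeast vs. vehicle-treated yeast: growth inhibition determined.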

[15] = NCI Yeast Anticancer Drug Screen. Data for the sgs1 strain (AID 173);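 further: 0% = growth of vehicle-only control cultures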; conditions: S. cerevisiae sgs1 mutant, stronger effect = higher value
Method in brief: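 A genetically defined yeast mutant is incubated with the test compound, and its growth is compared to that of the same strain given vehicle.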

[16] = at 5.0 µM (retest, dose inferred, filed as 0.5)
[17] = at 50.0 µM (retest, dose inferred, filed as 5.0)

CC1SC2(C(=O)Nc3ccc(Cl)cc32)N(c2ccc(Cl)cc2)C1=O (centres undefined)
growth inhibition ([1]; at 1.2 µM): -1% | growth inhibition ([1]; at 3.7 µM): -1% | growth inhibition ([1]; at 11.0 µM): 12% | growth inhibition ([1]; at 33.0 µM): 97% (active) | growth inhibition ([1]; at 100.0 µM): 93% (active) | growth inhibition [2, 16]: 8% | growth inhibition [2, 17]: -4% | growth inhibition ([2]; at 50.0 µM): 99.5% (active) | growth inhibition ([3]; at 1.2 µM): -41% | growth inhibition ([3]; at 3.7 µM): 11% | growth inhibition ([3]; at 11.0 µM): 35% | growth inhibition ([3]; at 33.0 µM): 97% (active) | growth inhibition ([3]; at 100.0 µM): 81% (active)

O=C(CSC(=S)N1CCCCC1)Nc1nc2c(s1)CCCC2
growth inhibition ([4]; at 1.2 µM): 1% | growth inhibition ([4]; at 3.7 µM): 6% | growth inhibition ([4]; at 11.0 µM): 6% | growth inhibition ([4]; at 33.0 µM): 41% | growth inhibition ([4]; at 100.0 µM): 79% (active) | growth inhibition ([5]; at 1.2 µM): -9% | growth inhibition ([5]; at 3.7 µM): -11% | growth inhibition ([5]; at 11.0 µM): -13% | growth inhibition ([5]; at 33.0 µM): 3% | growth inhibition ([5]; at 100.0 µM): 79% (active) | growth inhibition ([6]; at 1.2 µM): -8% | growth inhibition ([6]; at 3.7 µM): -7% | growth inhibition ([6]; at 11.0 µM): -16% | growth inhibition ([6]; at 33.0 µM): 17% | growth inhibition ([6]; at 100.0 µM): 85% (active) | growth inhibition ([7]; at 1.2 µM): -11% | growth inhibition ([7]; at 3.7 µM): -2% | growth inhibition [7, 16]: 31% | growth inhibition ([7]; at 11.0 µM): -16% | growth inhibition ([7]; at 33.0 µM): 26% | growth inhibition [7, 17]: 68% | growth inhibition ([7]; at 50.0 µM): 74.3% (active) | growth inhibition ([7]; at 100.0 µM): 83% (active) | growth inhibition ([8]; at 1.2 µM): 7% | growth inhibition ([8]; at 3.7 µM): -9% | growth inhibition [8, 16]: -4% | growth inhibition ([8]; at 11.0 µM): 1% | growth inhibition ([8]; at 33.0 µM): 1% | growth inhibition [8, 17]: 45% | growth inhibition ([8]; at 50.0 µM): 56.6% | growth inhibition ([8]; at 100.0 µM): 79% (active) | growth inhibition ([9]; at 1.2 µM): -9% | growth inhibition ([9]; at 3.7 µM): -14% | growth inhibition ([9]; at 11.0 µM): -6% | growth inhibition ([9]; at 33.0 µM): 11% | growth inhibition ([9]; at 100.0 µM): 73% (active) | growth inhibition [10, 16]: 17% | growth inhibition [10, 17]: 87% (active) | growth inhibition ([10]; at 50.0 µM): 86% (active) | growth inhibition ([11]; at 1.2 µM): 3% | growth inhibition ([11]; at 3.7 µM): -6% | growth inhibition ([11]; at 11.0 µM): -14% | growth inhibition ([11]; at 33.0 µM): 0% | growth inhibition ([11]; at 100.0 µM): 61% | growth inhibition [12, 16]: 11% | growth inhibition [12, 17]: 70% (active) | growth inhibition ([12]; at 50.0 µM): 72.2% (active) | growth inhibition ([13]; at 1.2 µM): 5% | growth inhibition ([13]; at 3.7 µM): -8% | growth inhibition [13, 16]: 45% | growth inhibition ([13]; at 11.0 µM): -4% | growth inhibition ([13]; at 33.0 µM): 80% (active) | growth inhibition [13, 17]: 92% (active) | growth inhibition ([13]; at 50.0 µM): 86.5% (active) | growth inhibition ([13]; at 100.0 µM): 85% (active) | growth inhibition ([14]; at 1.2 µM): -7% | growth inhibition ([14]; at 3.7 µM): -3% | growth inhibition ([14]; at 11.0 µM): -2% | growth inhibition ([14]; at 33.0 µM): 22% | growth inhibition ([14]; at 100.0 µM): 88% (active) | growth inhibition ([1]; at 1.2 µM): 24% | growth inhibition ([1]; at 3.7 µM): 19% | growth inhibition ([1]; at 11.0 µM): 14% | growth inhibition ([1]; at 33.0 µM): 43% | growth inhibition ([1]; at 100.0 µM): 84% (active) | growth inhibition ([15]; at 1.2 µM): 22% | growth inhibition ([15]; at 3.7 µM): 20% | growth inhibition ([15]; at 11.0 µM): 15% | growth inhibition ([15]; at 33.0 µM): 52% | growth inhibition ([15]; at 100.0 µM): 92% (active) | growth inhibition [2, 16]: 16% | growth inhibition [2, 17]: 53% | growth inhibition ([2]; at 50.0 µM): 78.6% (active) | growth inhibition ([3]; at 1.2 µM): 27% | growth inhibition ([3]; at 3.7 µM): 19% | growth inhibition ([3]; at 11.0 µM): 25% | growth inhibition ([3]; at 33.0 µM): 23% | growth inhibition ([3]; at 100.0 µM): 76% (active)

O=C1C(=O)c2ccccc2C(O)=C1C(C1=C(O)c2ccccc2C(=O)C1=O)c1ccc(Cl)cc1
growth inhibition ([4]; at 1.2 µM): 9% | growth inhibition ([4]; at 3.7 µM): 26% | growth inhibition ([4]; at 11.0 µM): 62% | growth inhibition ([4]; at 33.0 µM): 60% | growth inhibition ([4]; at 100.0 µM): 48% | growth inhibition ([5]; at 1.2 µM): 4% | growth inhibition ([5]; at 3.7 µM): 8% | growth inhibition ([5]; at 11.0 µM): 31% | growth inhibition ([5]; at 33.0 µM): 32% | growth inhibition ([5]; at 100.0 µM): 29% | growth inhibition ([6]; at 1.2 µM): 4% | growth inhibition ([6]; at 3.7 µM): 9% | growth inhibition ([6]; at 11.0 µM): 64% | growth inhibition ([6]; at 33.0 µM): 75% (active) | growth inhibition ([6]; at 100.0 µM): 69% | growth inhibition ([7]; at 1.2 µM): 11% | growth inhibition ([7]; at 3.7 µM): 18% | growth inhibition [7, 16]: -7% | growth inhibition ([7]; at 11.0 µM): 51% | growth inhibition ([7]; at 33.0 µM): 41% | growth inhibition [7, 17]: 73% (active) | growth inhibition ([7]; at 50.0 µM): 92.5% (active) | growth inhibition ([7]; at 100.0 µM): 31% | growth inhibition ([8]; at 1.2 µM): 10% | growth inhibition ([8]; at 3.7 µM): 18% | growth inhibition [8, 16]: -5% | growth inhibition ([8]; at 11.0 µM): 60% | growth inhibition ([8]; at 33.0 µM): 63% | growth inhibition [8, 17]: -6% | growth inhibition ([8]; at 50.0 µM): 72.2% (active) | growth inhibition ([8]; at 100.0 µM): 65% | growth inhibition ([9]; at 1.2 µM): 5% | growth inhibition ([9]; at 3.7 µM): -6% | growth inhibition ([9]; at 11.0 µM): 28% | growth inhibition ([9]; at 33.0 µM): 32% | growth inhibition ([9]; at 100.0 µM): 15% | growth inhibition [10, 16]: -2% | growth inhibition [10, 17]: 21% | growth inhibition ([10]; at 50.0 µM): 60.1% | growth inhibition [12, 16]: 0% | growth inhibition [12, 17]: 3% | growth inhibition ([12]; at 50.0 µM): 42.4% | growth inhibition ([13]; at 1.2 µM): -1% | growth inhibition ([13]; at 3.7 µM): 5% | growth inhibition [13, 16]: -3% | growth inhibition ([13]; at 11.0 µM): 55% | growth inhibition ([13]; at 33.0 µM): 66% | growth inhibition [13, 17]: 34% | growth inhibition ([13]; at 50.0 µM): 80% (active) | growth inhibition ([13]; at 100.0 µM): 50% | growth inhibition ([14]; at 1.2 µM): 4% | growth inhibition ([14]; at 3.7 µM): 15% | growth inhibition ([14]; at 11.0 µM): 50% | growth inhibition ([14]; at 33.0 µM): 54% | growth inhibition ([14]; at 100.0 µM): 46% | growth inhibition ([1]; at 1.2 µM): 6% | growth inhibition ([1]; at 3.7 µM): 13% | growth inhibition ([1]; at 11.0 µM): 58% | growth inhibition ([1]; at 33.0 µM): 62% | growth inhibition ([1]; at 100.0 µM): 56% | growth inhibition ([15]; at 1.2 µM): 16% | growth inhibition ([15]; at 3.7 µM): 39% | growth inhibition ([15]; at 11.0 µM): 74% (active) | growth inhibition ([15]; at 33.0 µM): 72% (active) | growth inhibition ([15]; at 100.0 µM): 63% | growth inhibition [2, 16]: -5% | growth inhibition [2, 17]: 42% | growth inhibition ([2]; at 50.0 µM): 86.2% (active) | growth inhibition ([3]; at 1.2 µM): 23% | growth inhibition ([3]; at 3.7 µM): 38% | growth inhibition ([3]; at 11.0 µM): 70% (active) | growth inhibition ([3]; at 33.0 µM): 64% | growth inhibition ([3]; at 100.0 µM): 49%
